The text below walks through data of PubChem BioAssay.

Active and inactive are the calls of the source.

Assay [1] in a line: small molecules captured by biotinylated probe aFSTL3 – biochemical, small-molecule microarray, fluorescence 635/667, stem cell growth factor project, primary screen (AID 1064).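 Further: measures binding of the biotinylated anti-FSTL3 antibody to printed compounds.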 The note with it: higher = more signal.
Assay [2] is described as follows: binders from COS7 lysate, DM2A8 probe, primary screen, torsin A project, cell lysate, small-molecule microarray, fluorescence 635/667 (AID 1065). The note with it: higher = more signal, COS7 lysate expressing mutant human TOR1A.
Assay [3] is described as follows: small molecules captured by biotinylated probe aFGF2 – biochemical, small-molecule microarray, fluorescence 635/667, stem cell growth factor project, primary screen (AID 1067).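 Further: measures binding of biotinylated aFGF2 protein to printed compounds on slides; z-score merges feature fluorescence and signal-to-noise across triplicate slides.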 The note with it: higher = more signal.
A short description of assay [4]: small molecules captured by biotinylated probe aFGF10 – biochemical, small-molecule microarray, fluorescence 635/667, stem cell growth factor project, primary screen (AID 1071).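 Further: score merges 667 nm spot intensity and signal to noise from triplicate slides.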 The note with it: higher = more signal.
For assay [5], the target named is Neurogenic locus notch homolog protein 2 (Homo sapiens) (UniProt Q04721). The assay can be described thus: small molecules binding Notch2 protein – biochemical, small-molecule microarray, 635 nm fluorescence, stem cell growth factors, primary screen (AID 1073). Conditions: higher = more signal.
Sequence of Neurogenic locus notch homolog protein 2 (Homo sapiens) (Q04721 whole entry, looked up, canonical isoform): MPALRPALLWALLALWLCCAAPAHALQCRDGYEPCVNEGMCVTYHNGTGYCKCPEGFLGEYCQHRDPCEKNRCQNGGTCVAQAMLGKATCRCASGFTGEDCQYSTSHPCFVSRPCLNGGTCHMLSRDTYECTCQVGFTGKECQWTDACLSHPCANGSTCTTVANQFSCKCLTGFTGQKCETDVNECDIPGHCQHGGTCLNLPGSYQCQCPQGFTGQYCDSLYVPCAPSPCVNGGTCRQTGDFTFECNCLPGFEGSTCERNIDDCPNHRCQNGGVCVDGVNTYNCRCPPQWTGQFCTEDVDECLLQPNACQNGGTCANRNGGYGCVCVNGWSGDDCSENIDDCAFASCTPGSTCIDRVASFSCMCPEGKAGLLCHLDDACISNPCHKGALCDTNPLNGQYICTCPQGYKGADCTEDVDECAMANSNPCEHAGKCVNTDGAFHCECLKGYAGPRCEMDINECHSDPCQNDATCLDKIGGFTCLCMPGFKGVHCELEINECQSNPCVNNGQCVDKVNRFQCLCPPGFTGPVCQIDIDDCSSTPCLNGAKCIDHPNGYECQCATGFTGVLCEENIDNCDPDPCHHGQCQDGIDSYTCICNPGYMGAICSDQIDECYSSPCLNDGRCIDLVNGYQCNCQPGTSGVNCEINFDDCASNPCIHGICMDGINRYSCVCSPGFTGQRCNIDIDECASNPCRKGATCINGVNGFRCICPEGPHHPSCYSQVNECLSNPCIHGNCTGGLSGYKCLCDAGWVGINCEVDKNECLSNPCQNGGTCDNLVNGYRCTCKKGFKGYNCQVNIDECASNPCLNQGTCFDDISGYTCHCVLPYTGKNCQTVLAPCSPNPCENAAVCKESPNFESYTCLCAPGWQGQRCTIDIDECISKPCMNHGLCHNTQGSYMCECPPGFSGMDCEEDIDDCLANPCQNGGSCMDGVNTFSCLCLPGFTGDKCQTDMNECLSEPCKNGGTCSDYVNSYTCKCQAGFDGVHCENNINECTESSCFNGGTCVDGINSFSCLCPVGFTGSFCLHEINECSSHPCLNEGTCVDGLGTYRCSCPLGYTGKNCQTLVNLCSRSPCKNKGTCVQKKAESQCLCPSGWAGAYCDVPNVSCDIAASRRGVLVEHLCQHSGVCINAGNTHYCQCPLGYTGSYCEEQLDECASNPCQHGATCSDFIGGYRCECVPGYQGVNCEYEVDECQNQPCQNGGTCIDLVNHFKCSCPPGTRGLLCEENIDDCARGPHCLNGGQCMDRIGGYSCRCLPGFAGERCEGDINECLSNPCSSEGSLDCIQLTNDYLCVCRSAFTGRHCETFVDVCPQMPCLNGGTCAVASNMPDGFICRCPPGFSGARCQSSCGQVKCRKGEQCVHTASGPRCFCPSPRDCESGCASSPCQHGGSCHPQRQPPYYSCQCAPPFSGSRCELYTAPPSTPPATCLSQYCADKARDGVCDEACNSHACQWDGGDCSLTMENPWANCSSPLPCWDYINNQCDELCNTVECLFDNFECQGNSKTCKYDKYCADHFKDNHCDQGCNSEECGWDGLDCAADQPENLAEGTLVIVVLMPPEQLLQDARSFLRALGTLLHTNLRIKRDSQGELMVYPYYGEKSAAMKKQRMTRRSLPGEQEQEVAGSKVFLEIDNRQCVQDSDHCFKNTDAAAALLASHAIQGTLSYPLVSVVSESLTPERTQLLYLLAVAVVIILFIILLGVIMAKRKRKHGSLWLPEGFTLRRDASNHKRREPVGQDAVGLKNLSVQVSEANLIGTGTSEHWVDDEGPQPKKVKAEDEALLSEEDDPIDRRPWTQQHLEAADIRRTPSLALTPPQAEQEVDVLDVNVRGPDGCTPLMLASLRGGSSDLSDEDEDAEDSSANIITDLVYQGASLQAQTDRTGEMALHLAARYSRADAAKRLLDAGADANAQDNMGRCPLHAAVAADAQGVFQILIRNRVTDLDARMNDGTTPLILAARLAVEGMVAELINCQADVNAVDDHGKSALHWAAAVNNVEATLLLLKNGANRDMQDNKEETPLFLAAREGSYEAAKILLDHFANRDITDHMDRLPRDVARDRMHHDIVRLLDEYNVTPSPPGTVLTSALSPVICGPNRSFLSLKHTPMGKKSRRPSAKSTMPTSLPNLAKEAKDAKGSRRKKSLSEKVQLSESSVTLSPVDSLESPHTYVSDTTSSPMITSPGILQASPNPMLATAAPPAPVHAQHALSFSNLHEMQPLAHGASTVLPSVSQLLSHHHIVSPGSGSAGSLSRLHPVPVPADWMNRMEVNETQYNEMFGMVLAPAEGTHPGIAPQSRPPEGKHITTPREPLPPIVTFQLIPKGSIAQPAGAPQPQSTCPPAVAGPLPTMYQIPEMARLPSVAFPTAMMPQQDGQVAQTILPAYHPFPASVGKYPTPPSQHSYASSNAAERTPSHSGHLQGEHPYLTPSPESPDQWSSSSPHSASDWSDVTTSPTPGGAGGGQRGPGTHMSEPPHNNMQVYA
Assay [6] addresses Pro-neuregulin-1, membrane-bound isoform (Homo sapiens) (UniProt Q02297). In words: small molecules binding neuregulin-1 protein – biochemical, small-molecule microarray, fluorescence 635/667, psychiatric disease protein project, primary screen (AID 1075).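 Further: score combines 667 nm spot fluorescence with signal to noise.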 Conditions: NRG1 binding, 635 nm fluorescence, higher = more signal.
Assay [7] has as its system Neuregulin-1 EGF-like domain. The assay can be described thus: small molecules binding NRG1 EGF domain – biochemical, small-molecule microarray, 635 nm fluorescence, primary screen (AID 1081).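 Further: binding of the protein to compounds printed on small-molecule microarray slides.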 The note with it: higher = more signal.
Assay [8] can be described thus: FRG1 expression reporter modulators in myotubes – cell-based, C2C12 myotubes, firefly/Renilla luciferase, luminescence, FRG1 inhibition for FSHD, primary screen (AID 1084). Conditions: FRG1 promoter luciferase, higher = more signal, called active from +8 up or from −8 down.
A short description of assay [9]: small molecules captured by biotinylated probe aFST – biochemical, small-molecule microarray, fluorescence 635/667, stem cell growth factor project, primary screen (AID 1086).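 Further: score merges 667 nm fluorescence with signal-to-noise of each printed compound spot.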 The note with it: higher = more signal.
Assay [10] is described as follows: binders of probe aHhip on microarray, primary screen, stem cell growth factor project, biochemical, small-molecule microarray, fluorescence 635/667 (AID 1087).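 Further: score merges spot fluorescence at 667nm with spot signal to noise ratio.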 Conditions: higher = more signal.
The subject of assay [11] is PRMT1 (protein arginine N-methyltransferase 1). In words: small molecules binding arginine methyltransferase PRMT1 – biochemical, small-molecule microarray, 635 nm fluorescence, primary screen (AID 1088).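 Further: binding of Prmt1 protein to compounds spotted on small-molecule microarray slides.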 Conditions: higher = more signal.
The nature of assay [12]: growth effects on S. cerevisiae YJM789 – YJM789 clinical isolate, OD600, 24 h, basal, primary screen (AID 1089).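 Further: growth of clinical yeast isolate S. cerevisiae YJM 789 seeded 1000 cells per well; test concentration not given here.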 Conditions: higher = more signal, called active from +8 up or from −8 down.
The nature of assay [13]: S. pombe growth modifiers, basal conditions – strain 972, OD600, 24 h, no modulator, primary screen (AID 1090).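 Further: basal condition with compound alone and no growth modifier present; test concentration not given here.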 Conditions: S. pombe 972 growth, higher = more signal, called active from +8 up or from −8 down.
The nature of assay [14]: budding yeast growth modifiers under rapamycin – strain BY4716, OD600, 96 h, primary screen (AID 1091). Further: test concentration not given here. Conditions: S. cerevisiae BY4716 + rapamycin, higher = more signal, called active from +8 up or from −8 down.
The target of assay [15] is Torsin-1A-interacting protein 2 (Homo sapiens) (UniProt Q8NFQ8). The assay can be described thus: small molecules binding lysate-expressed LULL1 – cell lysate, human LULL1 lysate, 635/667 nm fluorescence, primary screen (AID 1092).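 Further: score merges per-feature 667 nm fluorescence with signal-to-noise.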 The note with it: small-molecule microarray, hLULL1 lysate binding, 635 nm fluorescence; higher = more signal.
Sequence of Torsin-1A-interacting protein 2 (Homo sapiens) (Q8NFQ8 whole entry, looked up): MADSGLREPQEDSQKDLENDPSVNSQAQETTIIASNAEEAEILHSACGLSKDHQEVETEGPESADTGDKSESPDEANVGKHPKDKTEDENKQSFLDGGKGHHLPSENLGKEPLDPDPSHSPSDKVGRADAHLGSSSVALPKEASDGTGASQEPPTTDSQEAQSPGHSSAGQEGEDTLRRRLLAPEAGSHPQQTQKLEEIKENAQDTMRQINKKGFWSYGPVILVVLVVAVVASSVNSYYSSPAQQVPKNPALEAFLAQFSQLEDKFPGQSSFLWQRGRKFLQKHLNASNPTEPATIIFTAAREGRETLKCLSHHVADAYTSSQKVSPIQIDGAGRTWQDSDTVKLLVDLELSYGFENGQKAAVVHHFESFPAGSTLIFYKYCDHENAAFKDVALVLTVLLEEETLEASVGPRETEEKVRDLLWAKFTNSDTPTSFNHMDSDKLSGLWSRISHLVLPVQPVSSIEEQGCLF
A short description of assay [16]: optical density change of DRC41 E. coli – strain DRC41, OD650, 24 h, E. coli filamentation project, primary screen (AID 1093).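 Further: MC1000 strain lacking acrAB efflux and sulA so SOS filamentation is blocked; test concentration not given here.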 Conditions: E. coli DRC41 growth, higher = more signal, called active from +8 up or from −8 down.
Assay [17] in a line: probe aLefty2 binding to arrayed compounds – biochemical, biotinylated probe, 635/667 nm fluorescence, primary screen (AID 1094).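 Further: score merges spot fluorescence near 667 nm with spot signal-to-noise ratio.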 Conditions: small-molecule microarray, higher = more signal.
Assay [18] relates to Noggin (protein binding on small-molecule microarray). In words: small molecules binding Noggin protein – biochemical, 635/667 nm fluorescence, primary screen (AID 1095).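 Further: score merges 667 nm feature fluorescence with signal to noise over triplicate slides.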 The note with it: 635 nm fluorescence, higher = more signal.
In assay [19] the target is Neurogenic locus notch homolog protein 3 (Homo sapiens) (UniProt Q9UM47). The assay can be described thus: small molecules binding NOTCH3 protein – biochemical, 635/667 nm fluorescence, primary screen (AID 1096). The note with it: small-molecule microarray, 635 nm fluorescence, higher = more signal.
The nature of assay [20]: probe aEGFR binding to arrayed compounds – biochemical, biotinylated probe, 635/667 nm fluorescence, primary screen (AID 1097).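 Further: probe is a biotinylated anti-EGFR antibody binding compounds printed on slides; score combines fluorescence near 667 nm and signal to noise of each spot.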 The note with it: small-molecule microarray, higher = more signal.

Sequence of Pro-neuregulin-1, membrane-bound isoform (Homo sapiens) (Q02297 whole entry, looked up, the tested form may be a part, canonical isoform): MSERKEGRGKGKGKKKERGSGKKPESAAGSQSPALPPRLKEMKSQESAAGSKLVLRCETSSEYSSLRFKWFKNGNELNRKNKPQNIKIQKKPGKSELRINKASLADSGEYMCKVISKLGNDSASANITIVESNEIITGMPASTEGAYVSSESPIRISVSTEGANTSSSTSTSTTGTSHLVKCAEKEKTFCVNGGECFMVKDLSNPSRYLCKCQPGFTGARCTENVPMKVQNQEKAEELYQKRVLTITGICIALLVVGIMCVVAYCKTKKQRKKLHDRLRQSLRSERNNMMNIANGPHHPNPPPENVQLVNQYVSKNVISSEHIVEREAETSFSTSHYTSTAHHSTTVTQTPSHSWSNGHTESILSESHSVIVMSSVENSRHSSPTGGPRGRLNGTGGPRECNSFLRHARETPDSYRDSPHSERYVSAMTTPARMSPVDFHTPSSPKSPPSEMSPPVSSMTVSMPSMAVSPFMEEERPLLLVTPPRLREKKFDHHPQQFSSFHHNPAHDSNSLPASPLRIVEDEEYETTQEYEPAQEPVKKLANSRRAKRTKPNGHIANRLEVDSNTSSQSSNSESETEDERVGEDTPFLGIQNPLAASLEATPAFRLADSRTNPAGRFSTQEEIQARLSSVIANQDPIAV

Turning to `C=C(/C=C\CNS(=O)(=O)c1ccc(C)cc1)[C@H](O)[C@H]1CCCN1S(=O)(=O)c1ccccc1[N+](=O)[O-]`, the composite z-score in assay [1] was -0.0107; in assay [2] it was 0.014; in assay [3], -0.114; in assay [4], 0.108; in assay [5], 0.361; in assay [6], 0.618. The composite z-score in assay [7] was 0.577; in assay [9] it was -0.105; in [10], 0.0373; in [11] it was -0.196; in assay [15], 0.782; in assay [17] it was -0.139. Further, the values for the composite z-score in assay [18], in assay [19] and in assay [20] were 0.177, 0.221 and -0.0567, respectively. Moreover, the z-score is -4.49 (inactive) in assay [8]; 1.89 (inactive) in assay [12]; 1.09 (inactive) in assay [13]; 35.1 (active) in assay [14]; 0.753 (inactive) in assay [16].
Regarding `COC(=O)C(CC#Cc1ccc2c(c1)[C@]1(C(=O)N2)[C@H](c2ccccc2OCCO)N2[C@H](c3ccccc3)[C@H](c3ccccc3)OC(=O)[C@H]2[C@@H]1C(=O)N1CCN(c2ncccn2)CC1)C(=O)OC`, the composite z-score was -0.35 in assay [1]; 0.474 in assay [2]; -0.0937 in [3]; 0.431 in assay [4]; 0.852 in assay [5]; 1.31 in assay [6]. Besides, the composite z-score in assay [7] is 1.13; in [9] it was 0.255; in assay [10], -0.11; in assay [11], 1.51; in assay [15] it was 2.15; in assay [17], -0.107. Moreover, the composite z-score was 1.71 in assay [18], 1.09 in [19] and -0.0982 in [20]. Further, the z-score is -1.46 (inactive) in [8]; 2.61 (inactive) in [12]; 1.28 (inactive) in [13]; 6.83 (inactive) in assay [14]; 0.173 (inactive) in assay [16].
On to `COc1cc2c(cc1OC)CN(C(=O)[C@@H]1[C@H]3C(=O)O[C@H](c4ccccc4)[C@H](c4ccccc4)N3[C@H](c3ccc(O)cc3)[C@@]13C(=O)Nc1ccc(C#CC4=CCCCC4)cc13)CC2`, for which the composite z-score in [1] was 0.105; in assay [2], 0.576; in assay [3], -0.0899; in [4], 0.864; in [5] it was 1.48; in [6], 0.347. Besides, the composite z-score in [7] is 1.13; in assay [9], 0.588; in assay [10] it was 0.0479; in [11] it was 1.55; in [15], 2.44; in assay [17], -0.0753. Further, the composite z-score was 0.82 in assay [18], 1.08 in assay [19] and 0.0324 in assay [20]. Moreover, the z-score is 0.561 (inactive) in assay [8]; 1.63 (inactive) in assay [12]; -0.921 (inactive) in [13]; 1.88 (inactive) in [14]; 2.11 (inactive) in assay [16].
As to `[N-]=[N+]=NCc1ccccc1C[C@@]1(C(=O)NCCN2CCOCC2)N=C(c2ccc(OCCCO)cc2)O[C@@H]1c1ccccc1`, the composite z-score in assay [1] was -0.0252; in assay [2], -0.539; in assay [3], -0.0514; in [4], 0.246; in assay [5], 0.266; in assay [6], 1.12. For the same molecule, the composite z-score is 1.28 in assay [7]; 0.804 in assay [9]; -0.0994 in assay [10]; 1.37 in assay [11]; 2.96 in [15]; -0.0073 in assay [17]. The results for the composite z-score in [18], in [19] and in [20] were 0.565, 0.65 and -0.0128, respectively. Also, the z-score in [8] is -3.05 (inactive); in [12], -0.941 (inactive); in assay [13], -3.76 (inactive); in assay [14] it was 15.8 (active); in [16] it was -0.304 (inactive).
In the case of `C=CCNC(=O)[C@H]1[C@@H]2C(=O)O[C@@H](c3ccccc3)[C@@H](c3ccccc3)N2[C@@H](c2ccc(O)cc2)[C@]12C(=O)Nc1ccccc12`, the composite z-score in assay [1] is 0.318; in [2], 0.111; in [3], -0.0628; in [4], -0.519; in assay [5], -1.15; in [6] it was 0.992. The composite z-score in assay [7] is 1.09; in assay [9] it was -0.228; in [10] it was 0.0749; in assay [11], 1.05; in assay [15], 2.75; in assay [17], -0.193. The composite z-score was -0.0122 in assay [18], -0.537 in assay [19] and -0.177 in assay [20]. Moreover, the z-score is -2.15 (inactive) in assay [8]; 1.14 (inactive) in [12]; 0.118 (inactive) in assay [13]; 1.37 (inactive) in assay [14]; 1.68 (inactive) in assay [16].
